HT1080-NT tox = kills 2HG-producing HT-1080-NT fibrosarcoma cells | HT-1080-NT fibrosarcoma viability, CellTiter-Glo ATP luminescence, 48 h | Potency, µM (titrated, usually from 46.1 µM), for inactives: at the highest dose activity, negative = less viability, hits mostly cytotoxic | hit rate 1.6% among 360,000 | AID 686970;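 also: NT is the 2HG producing partner of a matched IDH1 knockdown line; potency is read from the fitted curve at half-maximal effect; 0% = DMSO-treated cells and -100% = media-only wells without cells; nearly all actives have a fitted effect of over 55% in size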
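Viability of the 2HG-overproducing fibrosarcoma line after 48 hours of compound exposure at 37 degrees C was determined by luminescence with CellTiter-Glo, and concentration-effect curves were then fitted and categorized.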
IL1B secr inh = inflammasome signaling inhibition, IL-1 beta readout | THP-1 LPS/ATP IL-1B secretion, AlphaLISA, 16 h; stronger effect = lower value | activity change, % at 57.5 µM | hit rate 4.7% among 360,000 | AID 743279; in the data active = activity change below about -50%; inconclusive = mostly about -30% to -49%
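Secreted IL-1B measured by AlphaLISA bead assay after 16 h compound exposure of THP-1 cells; compounds (final up to 57.5 uM) added 1 h before LPS (250 ng/mL) and ATP (1.25 mM) stimulation; lower signal means less secretion.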
HT1080 IDH1KD tx = toxicity to HT-1080 IDH1 knockdown cells (counter line). Potency, µM (titrated, usually from 46.1 µM), without a hit: at the top dose activity, negative = toxicity, most hits filed as cytotoxic. HT-1080 IDH1 knockdown viability, ATP luminescence, 48 h. AID 686971. hit rate 2% among 360,000;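 also: potency is read from the fitted curve at half-maximal effect; 0% = DMSO wells and -100% = cell-free medium wells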
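Viability of IDH1-knockdown HT-1080 fibrosarcoma cells was assessed by CellTiter-Glo after 48 h at 37 °C with titrated compound; concentration-effect curves were classified by fit quality and response size.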
TDP1 cell CPT = growth inhibition of DT40 Tdp1-/-;hTDP1 cells with camptothecin (screen for TDP1 inhibitors); chicken DT40 Tdp1-/-;hTDP1 cells + 20 nM CPT, ATP luminescence, 48 h; Potency, µM (titrated, usually from 46.2 µM), for the others: top-dose activity change, negative = growth inhibition, usual class: inhibitors; hit rate 12% among 420,000; also: potency is read from the fitted curve at half-maximal effect; nearly all actives have a fitted effect of over 55% in size
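Cell growth measured by CellTiter-Glo luminescence after a minimum 48 h, 37 C compound exposure with 20 nM CPT in Tdp1-knockout DT40 cells stably expressing hTDP1, seeded 400/well; qHTS titration format.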
TDP1 cell noCPT = qHTS for Inhibitors of human tyrosyl-DNA phosphodiesterase 1 (TDP1): qHTS in cells in absence of CPT; DT40 Tdp1-/- hTDP1 cells, no CPT, ATP luminescence, 48 h; Potency, µM (highest dose often 46.2 µM), inactives show at the top dose activity change, negative = growth inhibition, most hits filed as inhibitors; hit rate 15% among 420,000; AID 686978, 2013; also: potency is read from the fitted curve at half-maximal effect; nearly all actives have a fitted effect of over 55% in size
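Chicken DT40 Tdp1-/- cells complemented with human TDP1, screened without camptothecin (DMSO vehicle only), 400 cells/well. Compounds pin-transferred, cells incubated at 37 °C for at least 48 hr. Growth read as ATP-dependent luminescence (CellTiter-Glo, 30 min at RT).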
ELG1 DNA repair = blocks ELG1-dependent DNA repair in HEK293T cells; HEK293T ELG1-luciferase reporter, luminescence, 16 h; DNA damage induced by 5-fluorouridine; AID 504467; Potency, µM (series often up to 46.1 µM), inactives show top-dose activity change, negative = inhibition, most hits filed as inhibitors; hit rate 2.3% among 330,000; also: potency is read from the fitted curve at half-maximal effect; nearly all actives have a fitted effect of over 55% in size
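Reporter activity after DNA damage by 5-fluorouridine is monitored. Compound-treated cells incubate 16 hr at 37 °C, then ONE-Glo is added for 30 min before luminescence reading.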
* marks the source's active call; other numbers are inactive results; ? = inconclusive; nt = no result given; [ ] = dose if it differs, or a comment. Only some compounds are listed: those with a hit (about 19% of all), similar ones and a draw of the others. Unless noted, calls follow the shape of the dose curve; as a rule, active = well fitted curve in the direction sought with a large enough effect; inconclusive = small, poorly fitted or top-dose-only effect, or another doubt; inactive = no such curve, though single readings can be large; an effect the other way counts as inactive or inconclusive. Unless noted, % is scaled to controls: 0 for no effect and ±100 for the full control effect.

SMILES	HT1080-NT tox	IL1B secr inh	HT1080 IDH1KD tx	TDP1 cell CPT	TDP1 cell noCPT	ELG1 DNA repair
CCCNC(=O)C1(C)CCCN(C(=O)c2ccc(F)cc2Cl)C1 (configuration not stated)	18%	15	12%	1%	-1%	nt
O=C(CN1C(=O)CCC1=O)NNc1ccc2ccccc2c1	2.9µM*	19	2.3µM*	-9%	-13%	-10%
Cn1cc(S(=O)(=O)N2CCCC(C(=O)O)C2)cn1 (configuration not stated)	7%	22	-13%	?	-2%	1%
N#Cc1nc(COc2ccccc2)oc1N1CCOCC1	-1%	-18	9%	-11%	-2%	?
COc1ccccc1-c1nc(C#N)c(N2CC(C)CC(C)C2)o1 (configuration not stated)	-2%	-6	-1%	?	18µM*	20%
COc1ccc(NC(=O)COC(=O)Cc2ccccc2[N+](=O)[O-])cc1OC	-2%	-4	-2%	?	26µM*	11%
CCc1c(C)nc2ncnn2c1NCCc1ccc(Cl)cc1	-29%	-20	-14%	16µM*	9.2µM*	?
O=C(CSc1nc(Nc2ccccc2)nc(N2CCOCC2)n1)Nc1ccccc1Cl	-6%	-7	-4%	16µM*	11µM*	?
Cc1cc(C(=O)Nc2ccccc2N2CCOCC2)no1	3%[9.24 µM]	-1	1%	-4%	4%	-1%
O=C(NNC(=O)c1ccc(Br)cc1)c1ccncc1	3%	11	-2%	1%	-7%	?
COc1ccccc1/C=C/CN1CCCC(CCC(=O)NCc2ccc(F)c(F)c2)C1 (configuration not stated)	?	-74*	?	?	?	-6%
COc1ccc(OCCSc2nc(N)cc(N)n2)cc1	-12%	0	-21%	-4%	?	?
COC(=O)c1ccc(CNC(=O)CC[C@H]2O[C@@H](n3cc(C)c(=O)[nH]c3=O)C[C@@H]2O)cc1	30%	6	17%	9%	5%	nt
Cc1cccc2cc(CN(Cc3nnnn3C3CCCCC3)C3CCCC3)c3nnnn3c12	16%	?	9%	21µM*	?	?
CNC(=O)c1[nH]cnc1C(=O)N[C@@H](Cc1ccccc1)C(=O)OC(C)(C)C	9%	54	13%	?	-26%	0%
Cc1cccc(-c2nc(CN3CCCC(C(=O)NC4CCC(C)CC4)C3)c(C)o2)c1 (configuration not stated)	-26%	1	-25%	?	18µM*	?
N=C1C(c2nc3ccccc3s2)=C(O)CN1Cc1ccccc1	?	0	?	7.3µM*	4.6µM*	4%
Cc1ccc(C(=O)NNC(=O)CSc2nc(N)cc(N)n2)cc1	14%	1	9%	?	-17%	1%
CC(C)(CNC(=O)c1cnn(-c2nccc(-c3ccccc3F)n2)c1C1CC1)N1CCOCC1	nt	nt	nt	-14%[9.04 µM]	?	nt
CCOCCn1c(=NC(=O)CSCC(=O)N2CCOCC2)sc2cc(OC)ccc21	11%	-15	9%	-22%	4%	-4%
Cc1ccc(Cl)cc1NC(=O)c1cc(-c2ccc3c(c2)OCCO3)on1	nt	nt	nt	15µM*	?	nt
Cc1ccccc1OCC(=O)Nc1ccc2nc(SCC(=O)N3CCOCC3)sc2c1	nt	nt	nt	?	5.8µM*	nt
Cc1ccc(C(=O)NCC(c2ccc(Cl)cc2)N2CCCCC2)cc1 (configuration not stated)	nt	nt	nt	12µM*	13µM*	nt
CCOC1=C2[C@@H](CN(S(=O)(=O)c3ccc(C)cc3)[C@H]2c2ccccc2Cl)[C@H]2C(=O)N(C(C)(C)C)C(=O)[C@H]2C1	-2%	-8	-8%	?	?	nt
COc1ccc(-c2cn3c(n2)sc2cc(C(=O)NCc4cccs4)ccc23)cc1	nt	nt	nt	10µM*	13µM*	nt
SMILES	HT1080-NT tox	IL1B secr inh	HT1080 IDH1KD tx	TDP1 cell CPT	TDP1 cell noCPT	ELG1 DNA repair
COc1ccc(C(=O)NC(=S)Nc2ccc(N3CCOCC3)cc2)cc1Cl	-30%	-14	-29%	?	21µM*	?
COc1cc(-c2nnc(CSc3nc4ccccc4s3)o2)cc(OC)c1OC	nt	nt	nt	nt	nt	12µM*
Cn1c(N)c(C(=O)CSc2nn(-c3ccccc3)c(=S)s2)c(=O)n(C)c1=O	-17%	70	-10%	?	16µM*	?
CCCOc1ccc(CC(=O)NCCc2ccccc2)cc1OC	-3%	18	-2%	-9%	2%	-7%
O=C(COc1ccccc1Cl)Nc1ccc(N2CCN(C(=O)c3ccccc3)CC2)cc1	-26%	-22	?	18µM*	15µM*	13µM*
COC(=O)c1cc(NC(=S)NCc2ccc(Cl)cc2)cc(C(=O)OC)c1	?	-5	?	16µM*	?	0%
O=C(CCN1C(=O)C2C3C=CC(C4CC34)C2C1=O)Oc1ccc(Br)cc1 (configuration not stated)	2%	21	-2%	33%	-14%	3%
CCc1ccc(/C=C2\Oc3cc(OS(C)(=O)=O)ccc3C2=O)cc1	4%	-20	13%	?	?	-11%
CCOC(=O)C1=C(C)NC(=O)NC1c1ccc([N+](=O)[O-])o1 (configuration not stated)	1%	-8	2%	?	-27%	24%
COc1cccc(/C=N/NC(=O)c2[nH]c(C)c(C(=O)N/N=C/c3cccc(OC)c3)c2C)c1	-10%	-23	-14%	?	?	21µM*
C[C@@]12C(=O)Nc3cc(Cl)ccc3C(=O)N1[C@H]1c3cc(Cl)ccc3OC[C@@H]1[C@@H]2c1ccccc1	?	-13	?	18µM*	?	1%
O=C(CSC(=S)N1CCOCC1)Nc1ncc2c(n1)CC(c1ccco1)CC2=O (configuration not stated)	7%	12	11%	6%	-16%	-7%
Cc1ccc(S(=O)(=O)NC(=O)C2(C)CCN2C(=O)Cc2ccc(C(C)(C)C)cc2)cc1 (configuration not stated)	27%	0	25%	-7%	-11%	nt
O=C(Nc1ccncc1)c1cc(S(=O)(=O)N2CCCCC2)ccc1Cl	-29%	25	-12%	9.2µM*	?	-30%
COc1ccc(CCNC(=O)c2cc3c(=O)n(C)c4ccccc4c3s2)cc1OC	nt	nt	nt	-7%	?	nt

Screens deposited in PubChem by National Center for Advancing Translational Sciences (NCATS).
